From PubChem BioAssay
WT yeast gro inh: growth inhibition of WT yeast, mitochondrial fusion screen; mitochondrial fusion phenotypic screen, WT strain; 190,000 tested, 2.1% active; inhibition, % at 10 µM; AID 1362; in the data active means inhibition above about 58%; tested in S. cerevisiae
RAM inhibit: yeast RAM network inhibition. S. cerevisiae dse1pr::URA3 reporter, 5-FOA growth OD615, 2 d; analog-sensitive cbk1-as2 kinase mutant strain. inhibition, % at 50 µM. 190,000 tested, 1.8% active. AID 868;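 active means inhibition above a set limit, 3 SD over mean compound inhibition, cut at about 8.4% in these data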;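 further: 0% = DMSO-only wells with no growth and 100% = 10 µM 1-NA-PP1 full growth; inhibition rescues growth on 5-FOA so higher OD means more RAM inhibition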
Lmaj promast: Leishmania major promastigote growth inhibition | Leishmania major promastigotes, resazurin fluorescence viability | inhibition, % at 10 µM | 200,000 tested, 9% active; in the data active means inhibition above about 50%;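 further: promastigotes grown with compound for 44 hours at 28 °C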
CHOP inh: inhibitors of CHOP induction in ER stress response; inhibition, % at 10 µM; CHO-K1 CHOP-promoter luciferase, tunicamycin-induced, 15-18 h; 220,000 tested, 3.8% active;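 active means compounds that reduced the stress-induced luciferase reporter signal by more than about 70% of percent inhibition, limit read from the data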;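 further: 0% = tunicamycin plus vehicle and 100% = wells without tunicamycin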
* hit, by the source's call. A selection: hits, their analogues and other compounds. The true share with any hit is near 13%.

Cc1ccc(C)c(NC(=S)N(Cc2cccc(Br)c2)CC2CCC(C(=O)O)CC2)c1 (configuration not stated) was read as WT yeast gro inh 0, RAM inhibit 4, Lmaj promast -2 and CHOP inh -1.
Screening COC(=O)/C=c1/s/c(=C(/C#N)C(=O)N2CCOCC2)n(-c2ccccc2)c1=O returned WT yeast gro inh -2, RAM inhibit 2, Lmaj promast -2 and CHOP inh -9.
Screening COc1ccc(/C=C2\CN(Cc3ccccc3)C/C(=C\c3ccc(OC)cc3)C2=O)cc1 returned WT yeast gro inh -6, RAM inhibit 11*, Lmaj promast 100* and CHOP inh -11.
For CN(c1ccccc1)S(=O)(=O)c1ccc(NC(=O)c2ccccc2)cc1 the results were WT yeast gro inh -2, RAM inhibit 2, Lmaj promast 24 and CHOP inh 48.
Screening OCCC1CN(C2CCN(c3ccccc3F)CC2)CCN1Cc1ccccc1 (configuration not stated) returned WT yeast gro inh -10, RAM inhibit 1, Lmaj promast 80* and CHOP inh 30.
For CCOc1cc(/C=C\[N+](=O)[O-])ccc1OCC(=O)N1CCOCC1 the results were WT yeast gro inh 0, RAM inhibit -1, Lmaj promast 11 and CHOP inh -24.
For CCN1CCc2nc(NC(=O)CC(c3ccccc3)c3ccccc3)sc2C1 the results were WT yeast gro inh 18, RAM inhibit -1, Lmaj promast 56* and CHOP inh -10.
`CC(=O)OCC(OC(C)=O)C(OC(C)=O)C(OC(C)=O)C(=O)Nc1cccc(C)c1` (configuration not stated) gave CHOP inh 25.
For CCOC(=O)c1cc(NC(=O)Nc2nccs2)c(C)nc1C the results were WT yeast gro inh -8, RAM inhibit 0, Lmaj promast -4 and CHOP inh 22.
`COc1ccc(-c2csc(NC(=O)COc3ccc(N(C)S(=O)(=O)c4ccc(C)cc4)cc3)n2)cc1` gave WT yeast gro inh -5, RAM inhibit 4, Lmaj promast 95* and CHOP inh 62.
`Clc1ccc2c(c1)C(C1=NCCN1)c1ccccc1CS2` (configuration not stated) gave WT yeast gro inh 15, RAM inhibit 1, Lmaj promast 10 and CHOP inh 4.
O=C(COc1ccc(Cl)cc1Cl)NNC(=S)NCc1ccco1 was read as WT yeast gro inh 76*, RAM inhibit 5, Lmaj promast 0 and CHOP inh 19.
Cc1ccc(S(=O)(=O)N(C(=O)c2ccncc2)c2ccc(OC(=O)c3ccncc3)c3ccccc23)cc1 was read as WT yeast gro inh -3, RAM inhibit 5, Lmaj promast 98* and CHOP inh -27.
Screening Cc1ccc(Nc2nc(N)c(C#N)c(CC#N)c2C#N)cc1 returned WT yeast gro inh 13, RAM inhibit 5, Lmaj promast 5 and CHOP inh 14.
O=C(CSc1nc2[nH]ncc2c(=O)[nH]1)N1CCCCC1 was read as WT yeast gro inh 20, RAM inhibit 0, Lmaj promast -2 and CHOP inh -1.
For Cc1ccccc1NC(=O)C1CC(=O)N(Cc2ccccc2)C1 (configuration not stated) the results were WT yeast gro inh -8, RAM inhibit 2, Lmaj promast -8 and CHOP inh -7.
Screening CCCCN(C)CC(O)Cn1cc(/C=C/C(=O)c2cccs2)c2ccccc21 (configuration not stated) returned WT yeast gro inh 12, RAM inhibit 1, Lmaj promast 69* and CHOP inh 17.
For CCC(C)NCCCCOc1ccc(Br)cc1 (configuration not stated) the results were WT yeast gro inh -10, RAM inhibit 0, Lmaj promast 94* and CHOP inh -7.
`Clc1ccc(NNc2ccnc3cc(Cl)ccc23)cc1` gave WT yeast gro inh -9, RAM inhibit 1, Lmaj promast 5 and CHOP inh 13.
For CN(C)CCCNC(=S)NCCNc1nc2cc3c(cc2cc1C#N)OCO3 the results were WT yeast gro inh 3, RAM inhibit 0, Lmaj promast -3 and CHOP inh 12.
Screening CCc1nnc(NC(=O)CSc2nnc(-c3ccccc3OC)n2-c2ccc(C)cc2)s1 returned WT yeast gro inh 13, RAM inhibit 1, Lmaj promast 57* and CHOP inh 68.
`CCN(CC)c1nc(=S)nc(NC(C)(C)C)[nH]1` gave WT yeast gro inh 37, RAM inhibit 1, Lmaj promast 95* and CHOP inh 2.
For CC(=O)N1CCc2cc(S(=O)(=O)N3CCOCC3)ccc21 the results were WT yeast gro inh -18, RAM inhibit 0, Lmaj promast -3 and CHOP inh 51.
For CN1CCN(CC(=O)Nc2nnc(-c3cccs3)s2)CC1 the results were WT yeast gro inh -4, RAM inhibit 1, Lmaj promast -5 and CHOP inh 8.
For COc1ccccc1N1CCN(Cc2cccc(OC)c2OC)CC1 the results were WT yeast gro inh -21, RAM inhibit 1, Lmaj promast -4 and CHOP inh 15.
`Cc1nn(-c2ccccc2)c2c1C(c1ccc([N+](=O)[O-])cc1)N1C(=N2)C(=O)Nc2ccccc21` (configuration not stated) gave WT yeast gro inh -10, RAM inhibit 5, Lmaj promast 48 and CHOP inh 44.
`CCc1ccc(NC(=O)c2ccc(C3SCC(=O)N3CCc3ccccc3)cc2)cc1` (configuration not stated) gave RAM inhibit 6, Lmaj promast 93* and CHOP inh 59.
For Cn1ncc(Br)c1NC(=O)CSc1ccc(Cl)cc1 the results were CHOP inh -6.
Screening O=C1CC(N2CCN(C/C=C/c3ccccc3)CC2)C(=O)N1CCc1ccccc1 (configuration not stated) returned WT yeast gro inh -7, RAM inhibit 2, Lmaj promast 93* and CHOP inh 19.
For Clc1ccc(C[n+]2cc(-c3ccccc3)n3c2CCCCC3)c(Cl)c1 the results were WT yeast gro inh 17, RAM inhibit 0, Lmaj promast 100* and CHOP inh 10.
CCCNC(=O)CNC(=S)N(Cc1cc(OC)c(OC)c(OC)c1)C1CCCC1 was read as WT yeast gro inh -30, RAM inhibit 1, Lmaj promast 54* and CHOP inh 18.
Screening CCn1cc(C(=O)NCc2ccco2)c(=O)c2cc(S(=O)(=O)N3CCc4ccccc4C3)ccc21 returned WT yeast gro inh -6, RAM inhibit 4, Lmaj promast 97* and CHOP inh 17.
C=CCOC(=O)C1=C[C@H](c2coc3ccccc3c2=O)[C@@H](CCCO)[C@H](OCC)O1 was read as WT yeast gro inh -7, RAM inhibit 1, Lmaj promast -3 and CHOP inh -10.
COc1ccc(-c2cn(-c3ccc(OC)cc3)c3[n+]2-c2ccccc2CC3)cc1 was read as WT yeast gro inh 2, RAM inhibit 0, Lmaj promast 100* and CHOP inh 14.
`Cc1nn(CC(=O)NCc2ccco2)c(C)c1[N+](=O)[O-]` gave CHOP inh -10.
For Cc1ccc(NC(=O)c2cc(NC(=O)c3ccco3)ccc2N2CCOCC2)cc1 the results were WT yeast gro inh 8, RAM inhibit 2, Lmaj promast 4 and CHOP inh 42.
Screening Cc1ccc(C(=O)CSc2nnc(-c3snnc3C)n2C2CC2)cc1 returned CHOP inh 26.
Screening O=C(Nc1cccc(Cl)c1)c1cc(S(=O)(=O)NCCc2ccc(Cl)cc2)ccc1F returned WT yeast gro inh 46, RAM inhibit 10*, Lmaj promast 5 and CHOP inh 51.
Screening COC(=O)c1ccc(NC(=O)C(=O)N2CCN(C(=S)Nc3ccc(C)cc3)CC2)cc1 returned WT yeast gro inh 19, RAM inhibit 6, Lmaj promast 66* and CHOP inh 7.
